Abeta yeast res – qHTS for compounds that reverse cellular toxicity of Amyloid beta (A-beta) peptide in yeast: Primary Screen. yeast expressing A-beta42, growth rescue, OD600, 48 h; response scale: 0% DMSO, 100% iron-clioquinol control. Potency, µM (doses to about 46.1 µM), hits mostly activators. actives 0.063% (n = 410,000). AID 1347071, 2019; also: nearly all actives have a fitted effect of over 55% in size
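Growth rescue measured by 600 nm absorbance after 48 h yeast culture at 30 C with compound. Values normalized between DMSO and an equimolar ferric chloride plus clioquinol control.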
TDP-43 yeast inh – qHTS of TDP-43 Inhibitors | TDP-43 expressing yeast growth rescue, BacTiter-Glo, 24 h | actives 1.8% (n = 410,000) | AID 652104, 2013 | Potency, µM (doses to about 46.1 µM), inactives show top-dose growth rescue (activation), usual class: activators; also: % of control where 0% means no effect; nearly all actives have a fitted effect of over 50% in size
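Yeast cells expressing TDP-43 under galactose induction are exposed to compounds for 24 hr at 30 deg C. BacTiter-Glo luminescence measures growth, so protective compounds score as activators.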
FUS yeast rescue – qHTS for Suppressors of FUS Proteinopathy: Primary screen using FUS-linked yeast assay. S. cerevisiae FUS-expressing, growth rescue, OD600, 24 h. Potency, µM (series often up to 76.6 µM), hits mostly activators. actives 0.24% (n = 390,000). AID 1347120, 2019;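 also: plate controls were DMSO vehicle for no effect and reference control for full effect; nearly all actives have a fitted effect of over 55% in size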
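FUS-expressing yeast, raffinose-pregrown, induced in 2% galactose minimal medium at OD 0.005; compounds in a dilution series, 24hr at 30C. Growth restoration read as absorbance at 600 nm. CP55940 positive control, DMSO negative.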
aSyn yeast inh – qHTS of alpha-syn Inhibitors. actives 0.14% (n = 370,000). AID 652106, 2013. Potency, µM (series often up to 46.1 µM), inactives show top-dose growth rescue (activation), actives largely listed as activators. Yeast expressing alpha-synuclein, growth rescue, BacTiter-Glo, 24 h; also: % of control where 0% means no effect; nearly all actives have a fitted effect of over 65% in size
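Screening used galactose-induced yeast with toxic alpha-synuclein levels, exposed to compound for 24 hr at 30 deg C. Cell growth, read with BacTiter-Glo luminescence, gave the measured signal.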
* hit, by the source's call; i = inactive; u = inconclusive; x = no result shown; ! = not active in a repeat; [ ] = another dose, or the depositor's remark. In the library only some 2.1% were active in any assay of this set; here they are far more common. Calls follow the shape of the dose curve; as a rule, active = well fitted curve in the direction sought with a large enough effect; inconclusive = small, poorly fitted or top-dose-only effect, or another doubt; inactive = no such curve, though single readings can be large; an effect the other way counts as inactive or inconclusive. Potency is read from the fitted curve at half-maximal effect.

SMILES	Abeta yeast res	TDP-43 yeast inh	FUS yeast rescue	aSyn yeast inh
COc1cccc(NC(=O)c2cnsn2)c1	i	13µM*	i	x
Cc1ccnc(NS(=O)(=O)c2ccc(Cl)nc2)c1	i	-4%	i	-16%
O=S(=O)(c1ccc(Cl)cc1)N1CCCCCC1	i	24%	i	2%
O=C(/C=C/c1ccc2c(c1)OCO2)c1ccc(O)cc1O	i	8.9µM*	i	-28%
Cc1ccc(S(=O)(=O)N(C)c2ccc(OCC(=O)OCc3cccc(Br)c3)cc2)cc1	i	15%	i	10%
Cc1onc(-c2ccccc2)c1C(=O)OCC(=O)Nc1cc(S(=O)(=O)N2CCOCC2)ccc1Cl	i	-8%[9.22 µM]	i	-3%
CC(=O)Nc1ncc(Cc2cccc(Cl)c2)s1	i	-2%	i	-17%
CCNC(=S)N1CCc2ccccc2C1	i	3%[9.22 µM]	i	0%
Cc1ccc(Sc2c(O)c3ccccc3n(C)c2=O)cc1	u	3.2µM*	i	7%
O=C(Nc1cccc(Cl)c1)C1CCCN(C2=NS(=O)(=O)c3ccccc32)C1 (stereo unspecified)	i	10%	i	-1%
O=C(CCn1c(=O)oc2ccccc21)N(Cc1ccccc1)c1ccccc1	i	22µM*	i	-1%
CCc1nc2oc3ccccc3c(=O)c2cc1C(=O)OC	i	u	i	5%
COc1ccc([C@H]2CC(=O)C=C(c3cccc(CO)c3)C2)cc1OC	i	18%	i	5%
O=C(O)/C=C/c1ccc([N+](=O)[O-])o1	i	10µM*	i	9%
COc1ccc(NC(=O)C2Cc3c(-c4cccc(F)c4)ccnc3O2)cc1 (stereo unspecified)	i	22µM*	i	u
O=C(Oc1ccc(Cl)c2cccnc12)c1cccnc1	i	11µM*	i	28%
O=C(c1ccc(Nc2nc3ccccc3n3nnnc23)cc1)N1CCN(c2ccc(F)cc2)CC1	u	10µM*	i	x
COc1ccc(Cl)cc1-c1cc(C(=O)NCc2cccs2)[nH]n1	i	11µM*	i	7%
Cn1c(=O)c(S(=O)(=O)C(C)(C)C)c(O)c2ccccc21	i	2.8µM*	x	16%
CCOc1ccccc1N(CC(=O)NC1CCCCC1)C(=O)CCC(=O)Nc1nccs1	i	6%	i	-2%
CCOC(=O)c1ccc(NC(=O)c2ccccc2N(C)S(=O)(=O)c2ccccc2)cc1	i	35µM*	x	6%
COc1ccc([C@@H]2[C@@H]3C(=O)N(C(C)(C)C)C(=O)[C@@H]3[C@]3(Cc4ccccc4)C(=O)N(c4cccc(C)c4)C(=O)N23)cc1	i	-7%	28µM*	-7%
Cc1ccc(S(=O)(=O)Nc2ccc3nc(C)sc3c2)c(C)c1	i	13µM*	i	5%
CCOC(=O)C1=C(SCC)c2cc3c(n2C1=O)CCCC3	i	-8%	i	-7%
COc1ccccc1-c1cn[nH]c1-c1ccc(OCC(=O)NN)cc1O	i	7%	i	1%
SMILES	Abeta yeast res	TDP-43 yeast inh	FUS yeast rescue	aSyn yeast inh
CCCN(C(=O)c1cc(S(=O)(=O)N2CCCCC2)ccc1Cl)C1CCS(=O)(=O)C1 (stereo unspecified)	i	1%	i	0%
CCC1=Nc2cc(C(=O)O)ccc2Sc2ccccc21	i	20µM*	i	11%
c1ccc(-c2nc(N3CCN(c4ccccc4)CC3)nc(-n3ccnc3)n2)cc1	i	u	i	9%
O=c1[nH][nH]c2c1[C@@H](c1ccc(F)cc1)O[C@H](C1CCCCC1)C2	i	14%	i	-2%
COc1ccccc1Cc1c(-c2ccc(OC)c(OC)c2)nc2c3ccccc3ccn12	i	11µM*	u	4%
COc1ccc(Cc2c(-c3ccccc3)nc3c4ccccc4ccn23)c(C)c1	i	11µM*	i	17%
CCOC(=O)c1ccccc1NC(=O)Cn1c2ncccc2c(=O)n1-c1ccccc1	i	19%	i	x
COc1cccc(OCc2nc3ccccc3n2Cc2ccccc2C)c1	u	22µM*	i	x
Fc1ccccc1N1CCN(c2ncnc3c2nc2n3CCCCC2)CC1	i	u	i	x
Fc1ccc(Cn2c(-c3cccc(Br)c3)nc3ccccc32)cc1	i	22µM*	i	x
CCCCNc1ncnc2c1cnn2-c1ccccc1	i	u	i	-7%
CCOc1ccc(/C=N/NC(=S)NC2CC3CCC2C3)cc1 (stereo unspecified)	u	15%	i	1%
O=C(CNC(=O)C1CCCCC1)OCC(=O)c1ccccc1	x	x	x	2%
Cc1ccccc1-c1nc(-c2cccnc2)no1	i	14µM*	i	0%
Cc1nc(N2CCCCC2)c2c(-c3cccs3)csc2n1	i	16µM*	i	-17%
COc1ccc2cc3cc(C(=O)N4CCCCCC4)oc3nc2c1	i	18%	i	3%
COc1ccc([C@H]2CC(=O)C=C(c3cccc(OC)c3OC)C2)cc1OC	u	22µM*	i	0%
Cc1ccc(F)cc1C(=O)N1CCCC(c2cc(C(=O)Nc3ccccc3)no2)C1 (stereo unspecified)	i	35µM*	i	u
Cc1ccc(NC(=O)c2ccccc2F)cc1S(=O)(=O)N1CCCCCC1	i	20µM*	i	5%
C/C(=C\C(=O)C(F)(F)F)Nc1ccc(C(F)(F)F)cc1	i	-2%	i	-4%
Cc1cccc(N2CCN(C(=O)c3nn(C)c4c3CSc3ccccc3-4)CC2C)c1 (stereo unspecified)	i	28%	i	x
Cc1ccc2c(c1)C(c1ccc(F)cc1)N(C(=O)c1ccc(S(=O)(=O)N3CCCCC3)cc1)CC(=O)N2 (stereo unspecified)	i	-9%	32µM*	x
O=C(Nc1ccc(Cl)cc1)c1ccc(OCC2CCCO2)cc1 (stereo unspecified)	i	12%	i	-9%
NS(=O)(=O)c1ccc2nc(NC(=O)COc3ccc(Cl)cc3Cl)sc2c1	i	4%[9.22 µM]	i	x
O=C(OCCOCCOC(=O)Oc1ccccc1)Oc1ccccc1	i	14µM*	x	7%
SMILES	Abeta yeast res	TDP-43 yeast inh	FUS yeast rescue	aSyn yeast inh
Cc1ccc(-n2c(SCc3nc(-c4ccccc4C)no3)nnc2-c2ccncc2)cc1C	i	32µM*	i	x
Cc1ccc(C)c(Oc2coc3cc(O)ccc3c2=O)c1	i	8%	i	-20%
O=C(NCC(c1ccco1)N1CCc2ccccc21)c1ccccc1Br (stereo unspecified)	i	14µM*	i	13%
CCCN(C(=O)COc1cc(=O)n(CC)c2ccccc12)c1ccc(C(C)C)cc1	i	22µM*	u	x
CCOc1ccc(CNC(=O)Cn2ccc3cc(S(=O)(=O)N4CCCCCC4)ccc32)cc1	i	-4%	i	8%
COc1ccc(NC(=O)CCc2c(C)nc3c(-c4ccc(F)cc4)c(C)nn3c2C)c(OC)c1	i	10%	i	x
Cc1cccc(-c2cc3nc(-c4ccccc4)cc(N4CCC5(CC4)OCCO5)n3n2)c1	i[9.22 µM]	35µM*	i	3%
Cc1cc(S(=O)(=O)c2ccc([N+](=O)[O-])cn2)ccc1Br	i	1µM*	i	-22%
CCOC(=S)SCC(=O)Nc1nc(C)c(C)s1	u	22µM*	i	-1%
CCN(CC(=O)Nc1ccc2c(c1)OCO2)CC(=O)Nc1ccccc1C(F)(F)F	i	12%	i	4%
O=C(CSc1nccn1-c1ccc(F)cc1)Nc1ccc(OC(F)(F)F)cc1	u	16µM*	i	x
Fc1ccc(C2=CC(c3ccc(F)cc3)n3c(nc4ccccc43)N2)cc1 (stereo unspecified)	i	22µM*	i	x

From PubChem BioAssay
